Inconclusive results are not listed. The source made the active and inactive calls. The calls were made as follows, unless noted: active = hit-call score of the fitted dose curve at least 0.9, where 1 is the maximum; inconclusive = response in the unintended direction; inactive = score below 0.9.

Assay [1] concerns guinea pig Histamine Receptor (H2), gene 100729734. The assay is described as follows: NVS_GPCR_gH2: NovaScreen (NVS) G Protein-Coupled Receptor Assay for guinea pig Histamine Receptor (H2) (AID 2283342). A digest of the protocol: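 Guinea pig striatal membrane preparation with specific radioligand; bound counts measured by filtration and scintillation 1 h post-dosing, DMSO as baseline. Chemicals passing a 25 uM duplicate screen were titrated to a 50 uM maximum.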

Assay [2] concerns the target Voltage-gated inwardly rectifying potassium channel KCNH2 (Homo sapiens) (UniProt Q12809). The assay can be described thus: NVS_IC_hKhERGCh: NovaScreen (NVS) Ion Channel Assay for human Potassium Channel ERG (KhERGCh) (AID 2283333). A digest of the protocol:
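Membranes from CHO cells expressing human ERG; displacement of radioligand measured by filtration and scintillation after 0.75 h. Single-concentration duplicate screen at 25 uM, then concentration-response for actives; DMSO baseline.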

The target of assay [3] is Small conductance calcium-activated potassium channel protein 1 (Rattus norvegicus) (UniProt P70606). The assay is described as follows: NVS_IC_rKCaCh: NovaScreen (NVS) Ion Channel Assay for rat Potassium Channel, Ca2+ Act., VI (KCaCh) (AID 2283336). The method in brief: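 Filter-based scintillation counting of radioligand bound to rat forebrain membrane preparations, measured 1 h after compound addition. Primary screen used 25 uM in duplicate, with concentration-response follow-up; signal decrease relative to DMSO marks activity.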
Chain of Small conductance calcium-activated potassium channel protein 1 (Rattus norvegicus) (P70606 whole entry, looked up): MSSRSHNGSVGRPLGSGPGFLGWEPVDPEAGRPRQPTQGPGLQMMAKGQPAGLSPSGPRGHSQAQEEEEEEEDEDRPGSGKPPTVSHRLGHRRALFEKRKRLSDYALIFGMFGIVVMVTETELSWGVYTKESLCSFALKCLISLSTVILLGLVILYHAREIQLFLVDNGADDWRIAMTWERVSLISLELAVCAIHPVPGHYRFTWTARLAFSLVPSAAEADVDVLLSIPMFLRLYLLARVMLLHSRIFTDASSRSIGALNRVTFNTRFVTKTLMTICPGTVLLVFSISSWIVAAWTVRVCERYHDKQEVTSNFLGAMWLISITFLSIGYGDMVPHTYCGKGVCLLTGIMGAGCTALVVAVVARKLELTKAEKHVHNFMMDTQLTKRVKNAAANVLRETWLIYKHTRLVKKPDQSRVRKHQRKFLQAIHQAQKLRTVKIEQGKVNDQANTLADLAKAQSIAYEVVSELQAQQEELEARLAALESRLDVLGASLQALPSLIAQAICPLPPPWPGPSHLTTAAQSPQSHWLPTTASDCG

Assay [4] has as its target Estrogen receptor (Homo sapiens) (UniProt P03372). The assay can be described thus: OT_ER_ERaERa_1440: Odyssey Thera (OT) 24-hour HEK293T Protein-Complementation Assay for Estrogen Receptor-alpha/-alpha Homodimer (AID 2283349).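 Also: hits raise fluorescence above DMSO for agonists and antagonists alike.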 A digest of the protocol:
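Stably transfected HEK293T; ERα LBD homodimer PCA. 24 h dosing, fluorescence intensity read, gain-of-signal vs DMSO.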

Assay [5] shares this target. The assay can be described thus: OT_ER_ERaERa_0480: Odyssey Thera (OT) 8-hour HEK293T Protein-Complementation Assay for Estrogen Receptor-alpha/-alpha Homodimer (AID 2283351).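 Also: rise in fluorescence from reassembled reporter fragments on ERα LBD homodimer in nucleus or whole cell.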 The method in brief:
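Cells were treated for 8 hours, then imaged on a laser scanning plate cytometer. Complementation of reporter fragments fused to the human ERα ligand-binding domain (residues 310-547) in HEK293T gave fluorescence, and gain of signal over vehicle was fitted.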

Assay [6] has as its target T1, Estrogen receptor (Homo sapiens) + Estrogen receptor beta (Homo sapiens) (UniProt P03372+Q92731). The assay is described as follows: OT_ER_ERaERb_0480: Odyssey Thera (OT) 8-hour HEK293T Protein-Complementation Assay for Estrogen Receptor-alpha/-beta Heterodimer (AID 2283352). The method in brief: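 HEK293T protein-fragment complementation assay of ER-alpha/ER-beta LBD heterodimerisation, read 8 h after dosing. Mean nuclear/cytoplasmic fluorescence intensity measured by laser scanning cytometry; gain of signal fitted relative to DMSO.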

Assay [7] concerns the target T1, Estrogen receptor (Homo sapiens) + Estrogen receptor beta (Homo sapiens). The assay can be described thus: OT_ER_ERaERb_1440: Odyssey Thera (OT) 24-hour HEK293T Protein-Complementation Assay for Estrogen Receptor-alpha/-beta Homodimer (AID 2283356).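 Also: heteromer of ER alpha and ER beta binding domains; hits raise reporter fluorescence and both agonists and antagonists give an increase.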 A digest of the protocol: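 HEK293T stably expressing a PCA of ER alpha LBD (aa 310-547) and ER beta LBD (aa 263-489). After 24 h compound exposure, mean fluorescence intensity in nucleus (agonists) or nucleus and cytoplasm (antagonists) measured by laser scanning cytometry versus vehicle.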

Assay [8] addresses rat Peripheral-type Benzodiazepine Receptor (PBR), Tspo (gene 24230) (UniProt P16257). The assay is described as follows: NVS_MP_rPBR: NovaScreen (NVS) Membrane Protein Assay for rat Peripheral-type Benzodiazepine Receptor (PBR) (AID 2283335). A digest of the protocol:
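Competitive displacement of specific radioligand from rat kidney membrane PBR, read by filtration and scintillation after 1 h. Compounds first tested at 25 uM in duplicate, then in concentration series; signal loss relative to DMSO.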

The target in assay [9] is human Constitutive Androstane Receptor (CAR), NR1I3 (gene 9970) (UniProt Q14994). The assay is described as follows: NVS_NR_hCAR_Antagonist: NovaScreen (NVS) Nuclear Receptor Binding Assay for human Constitutive Androstane Receptor Antagonism (CAR) (AID 2283344). The method in brief: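 Single 25 uM duplicate primary screen, with concentration-series follow-up on actives. Cell-free binding format run in antagonist mode, TR-FRET signal taken 1 h post-dose; activity is signal loss relative to DMSO.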
Chain of human Constitutive Androstane Receptor (CAR), NR1I3 (gene 9970) (Q14994 whole entry, looked up): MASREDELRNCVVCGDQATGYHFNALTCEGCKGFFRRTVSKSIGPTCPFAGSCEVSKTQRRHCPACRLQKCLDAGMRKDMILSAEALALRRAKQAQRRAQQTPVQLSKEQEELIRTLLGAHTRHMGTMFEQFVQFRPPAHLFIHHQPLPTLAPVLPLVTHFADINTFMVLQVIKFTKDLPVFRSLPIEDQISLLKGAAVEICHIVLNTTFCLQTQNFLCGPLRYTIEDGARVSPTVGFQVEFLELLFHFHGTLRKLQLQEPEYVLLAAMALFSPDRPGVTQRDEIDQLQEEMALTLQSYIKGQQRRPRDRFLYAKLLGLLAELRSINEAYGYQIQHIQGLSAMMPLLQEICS

The target in assay [10] is rat Mineralocorticoid Receptor (MR), Nr3c2 (gene 25672) (UniProt P22199). The assay can be described thus: NVS_NR_rMR: NovaScreen (NVS) Nuclear Receptor Binding Assay for rat Mineralocorticoid Receptor (MR) (AID 2283355). The method in brief:
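Single-concentration duplicate screen (25 uM) of radioligand binding in adrenalectomized rat brain supernatant; scintillation detection 24 h after dosing. Positive and negative controls ran on each plate, and confirmed actives went to concentration-response.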

The target in assay [11] is Glutamate receptor ionotropic, kainate 1 (Rattus norvegicus) (UniProt P22756). The assay is described as follows: NVS_IC_rKAR: NovaScreen (NVS) Ion Channel Assay for rat Kainic Acid Receptors (KAR) (AID 2283334; active = hit-call score of the fitted dose curve at least 0.9, where 1 is the maximum; inactive = score below 0.9). The method in brief: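 Rat forebrain membrane preparation incubated 1 h with radioligand and test chemical; bound signal read by filtration and scintillation. Single-concentration screen at 25 uM, then concentration series to 50 uM maximum.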

Assay [12] has as its target Androgen Receptor/SRC-1 Co-activator, AR (gene 367) (UniProt P10275). The assay is described as follows: OT_AR_ARSRC1_0960: Odyssey Thera (OT) 16-hour HEK293T Protein-Complementation Assay for Androgen Receptor/SRC-1 Co-activator (AID 2283353).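 Also: actives raise the signal above DMSO so potency reflects increased AR and SRC-1 complex.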 A digest of the protocol:
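Stable HEK293T line carries AR and SRC-1 each linked to a Venus fragment; chemicals are applied for 16 h, cells imaged at two wavelengths, and the 488 nm nucleus/cytoplasm ratio is taken as the signal, rising relative to DMSO.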

Assay [13] concerns the target rat Glycine Receptor, Strychnine-sensitive (GlyRStrySens), Glra1 (gene 25674) (UniProt P07727). The assay is described as follows: NVS_LGIC_rGlyRStrySens: NovaScreen (NVS) Ligand-Gated Ion Channel Assay for rat Glycine Receptor, Strychnine-sensitive (GlyRStrySens) (AID 2283341). The method in brief: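 Radioligand displacement on rat spinal cord membranes, 1 hr, filter scintillation read-out. Single-concentration duplicate screen at 25 uM; chemicals meeting threshold (e.g., 30% inhibition) rerun in concentration-response up to 50 uM. Loss of binding fitted versus DMSO.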

Assay [14] relates to NCBI gene 100848466. The assay can be described thus: NVS_NR_bPR: NovaScreen (NVS) Nuclear Receptor Binding Assay for bovine Progextron Receptor (PR) (AID 2283343).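 Also: actives lower bound radioligand signal below DMSO meaning displacement of the label.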 The method in brief:
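Steps: bovine uterine membranes were dosed with chemical alongside radioligand, incubated 18 hours, then radiodetected by scintillation counting. Initial testing used 25 uM in duplicate; confirmed actives were rerun as concentration series.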

For assay [15], the target named is chimpanzee Androgen Receptor (AR), AR (gene 747460) (UniProt O97775). The assay can be described thus: NVS_NR_cAR: NovaScreen (NVS) Nuclear Receptor Binding Assay for chimpanzee Androgen Receptor (AR) (AID 2283346). A digest of the protocol: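 Cell-free radioligand displacement using receptor protein extracted from Sf9/Sf21 cells; bound radioligand measured by scintillation counting 72 hours after chemical dosing. Loss of signal versus DMSO baseline indicates binding; primary screen single-concentration in duplicate at 25 uM, actives followed in concentration series.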

The target in assay [16] is Bile acid receptor (Homo sapiens) (UniProt Q96RI1). The assay is described as follows: NVS_NR_hFXR_Antagonist: NovaScreen (NVS) Nuclear Receptor Binding Assay for human Farnesoid X Receptor Antagonism (FXR) (AID 2283350). The method in brief: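 Antagonist-format time-resolved FRET binding assay with extracted human receptor protein, read 1 hour after compound addition. Compounds first screened at 25 uM in duplicate, then actives tested in concentration series, with loss of signal relative to DMSO.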

For assay [17], the target named is bovine Gamma-Aminobutyric Acid Type A Receptor Agonist (GABAR Agonist), GABRA1 (gene 780973) (UniProt P08219). The assay is described as follows: NVS_LGIC_bGABAR_Agonist: NovaScreen (NVS) Ligand-Gated Ion Channel Assay for bovine Gamma-Aminobutyric Acid Type A Receptor Agonist (GABAR Agonist) (AID 2283338). A digest of the protocol: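 Radioligand binding to bovine cerebellar membranes in agonist format, read by filter-based scintillation counting after 1 h. Primary screen in duplicate at 25 uM, with actives followed in concentration series. Gain of signal versus DMSO.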

For assay [18], the target named is bovine Estrogen Receptor (ER), ESR1 (gene 407238) (UniProt P49884). The assay can be described thus: NVS_NR_bER: NovaScreen (NVS) Nuclear Receptor Binding Assay for bovine Estrogen Receptor (ER) (AID 2283345).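 Also: actives lower the bound radioligand count which means they displace the ER ligand.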 The method in brief:
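Displacement of a radioligand from estrogen receptor in bovine uterine membrane preparations; scintillation signal taken at 18 hours, DMSO as baseline. Single-concentration duplicates (25 uM) preceded concentration-response follow-up of actives.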

The target in assay [19] is rat Glutamate, MK-801 Agonist Site (GluNMDA_MK801), Grin1 (gene 24408) (UniProt P35439). The assay is described as follows: NVS_LGIC_rGluNMDA_MK801_Agonist: NovaScreen (NVS) Ligand-Gated Ion Channel Assay for rat Glutamate, MK-801 Agonist Site (GluNMDA_MK801) (AID 2283340). The method in brief: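 Rat forebrain membrane preparation; MK-801-site radioligand binding read by filtration and scintillation after 1.5 h. Single-point 25 uM duplicate screen, followed by singleton concentration series to 50 uM max; DMSO baseline.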

Chain of rat Peripheral-type Benzodiazepine Receptor (PBR), Tspo (gene 24230) (P16257 whole entry, looked up): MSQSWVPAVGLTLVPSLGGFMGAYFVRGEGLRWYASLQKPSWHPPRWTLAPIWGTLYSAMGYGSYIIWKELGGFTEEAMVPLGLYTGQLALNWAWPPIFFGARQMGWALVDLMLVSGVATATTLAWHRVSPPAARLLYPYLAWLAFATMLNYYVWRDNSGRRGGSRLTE
Chain of Voltage-gated inwardly rectifying potassium channel KCNH2 (Homo sapiens) (Q12809 whole entry, looked up): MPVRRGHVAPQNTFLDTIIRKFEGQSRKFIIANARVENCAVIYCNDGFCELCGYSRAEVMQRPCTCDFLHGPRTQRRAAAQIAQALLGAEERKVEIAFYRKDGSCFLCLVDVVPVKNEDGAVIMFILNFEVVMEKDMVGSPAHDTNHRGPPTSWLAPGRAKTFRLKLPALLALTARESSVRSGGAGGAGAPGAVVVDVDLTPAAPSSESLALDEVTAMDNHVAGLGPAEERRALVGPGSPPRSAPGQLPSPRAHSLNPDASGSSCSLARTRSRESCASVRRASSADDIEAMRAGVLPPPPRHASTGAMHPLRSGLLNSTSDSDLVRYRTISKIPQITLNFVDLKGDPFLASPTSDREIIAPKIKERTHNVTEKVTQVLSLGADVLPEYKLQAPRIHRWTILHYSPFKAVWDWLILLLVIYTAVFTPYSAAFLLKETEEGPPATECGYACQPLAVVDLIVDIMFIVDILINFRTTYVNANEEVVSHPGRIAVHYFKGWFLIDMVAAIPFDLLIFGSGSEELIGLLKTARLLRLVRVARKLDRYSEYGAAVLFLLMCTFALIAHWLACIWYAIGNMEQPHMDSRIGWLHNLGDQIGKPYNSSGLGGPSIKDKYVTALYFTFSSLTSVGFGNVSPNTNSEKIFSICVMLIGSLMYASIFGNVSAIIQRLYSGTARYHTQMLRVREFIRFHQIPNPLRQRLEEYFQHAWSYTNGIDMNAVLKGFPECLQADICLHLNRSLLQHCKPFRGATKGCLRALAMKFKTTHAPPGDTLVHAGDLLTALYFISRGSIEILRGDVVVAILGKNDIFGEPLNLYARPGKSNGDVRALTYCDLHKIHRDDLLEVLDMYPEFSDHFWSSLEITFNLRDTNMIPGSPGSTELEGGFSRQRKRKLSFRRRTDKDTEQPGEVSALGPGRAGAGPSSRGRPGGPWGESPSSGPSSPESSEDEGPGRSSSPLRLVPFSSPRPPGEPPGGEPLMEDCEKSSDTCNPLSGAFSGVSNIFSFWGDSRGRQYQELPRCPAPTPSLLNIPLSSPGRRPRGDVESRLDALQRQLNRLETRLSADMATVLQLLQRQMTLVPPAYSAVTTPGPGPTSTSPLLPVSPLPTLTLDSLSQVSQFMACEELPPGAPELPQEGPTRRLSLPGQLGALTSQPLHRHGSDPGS
T1 sequence (P03372 whole entry, looked up, the tested form may be a part): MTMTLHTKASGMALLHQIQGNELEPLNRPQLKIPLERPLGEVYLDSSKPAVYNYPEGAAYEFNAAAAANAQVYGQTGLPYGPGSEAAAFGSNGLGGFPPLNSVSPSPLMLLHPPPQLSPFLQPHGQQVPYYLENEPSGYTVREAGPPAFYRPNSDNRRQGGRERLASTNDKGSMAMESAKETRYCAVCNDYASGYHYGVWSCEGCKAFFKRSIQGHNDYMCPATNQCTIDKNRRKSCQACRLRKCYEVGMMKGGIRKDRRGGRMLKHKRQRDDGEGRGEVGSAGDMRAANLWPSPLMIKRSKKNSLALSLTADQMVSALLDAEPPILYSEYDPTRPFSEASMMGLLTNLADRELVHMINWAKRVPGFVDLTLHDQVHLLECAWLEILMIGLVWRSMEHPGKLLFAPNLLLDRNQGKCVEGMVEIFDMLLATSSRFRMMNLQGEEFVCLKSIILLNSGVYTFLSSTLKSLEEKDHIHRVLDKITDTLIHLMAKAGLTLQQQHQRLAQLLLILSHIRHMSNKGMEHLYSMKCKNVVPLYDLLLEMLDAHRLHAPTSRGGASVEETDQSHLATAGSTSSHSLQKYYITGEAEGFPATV
T1 sequence (Q92731 whole entry, looked up, the tested form may be a part): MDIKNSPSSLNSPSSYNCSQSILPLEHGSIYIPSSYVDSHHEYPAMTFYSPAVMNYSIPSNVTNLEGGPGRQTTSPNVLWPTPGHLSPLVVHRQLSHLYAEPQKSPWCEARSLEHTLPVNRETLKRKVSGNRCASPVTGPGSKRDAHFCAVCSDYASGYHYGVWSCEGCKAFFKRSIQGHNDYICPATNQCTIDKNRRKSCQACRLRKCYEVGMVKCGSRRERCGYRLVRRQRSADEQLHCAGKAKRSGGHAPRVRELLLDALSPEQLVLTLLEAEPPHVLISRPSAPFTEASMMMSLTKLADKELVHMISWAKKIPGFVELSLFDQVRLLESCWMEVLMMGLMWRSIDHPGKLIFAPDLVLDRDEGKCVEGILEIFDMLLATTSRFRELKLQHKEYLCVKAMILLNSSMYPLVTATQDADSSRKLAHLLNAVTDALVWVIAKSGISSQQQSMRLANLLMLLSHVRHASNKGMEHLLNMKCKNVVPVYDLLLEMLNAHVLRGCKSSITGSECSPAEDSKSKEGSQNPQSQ
Chain of Estrogen receptor (Homo sapiens) (P03372 whole entry, looked up, the tested form may be a part): as the sequence (P03372 whole entry, looked up, the tested form may be a part) above
Chain of Androgen Receptor/SRC-1 Co-activator, AR (gene 367) (P10275 whole entry, looked up, the tested form may be a part): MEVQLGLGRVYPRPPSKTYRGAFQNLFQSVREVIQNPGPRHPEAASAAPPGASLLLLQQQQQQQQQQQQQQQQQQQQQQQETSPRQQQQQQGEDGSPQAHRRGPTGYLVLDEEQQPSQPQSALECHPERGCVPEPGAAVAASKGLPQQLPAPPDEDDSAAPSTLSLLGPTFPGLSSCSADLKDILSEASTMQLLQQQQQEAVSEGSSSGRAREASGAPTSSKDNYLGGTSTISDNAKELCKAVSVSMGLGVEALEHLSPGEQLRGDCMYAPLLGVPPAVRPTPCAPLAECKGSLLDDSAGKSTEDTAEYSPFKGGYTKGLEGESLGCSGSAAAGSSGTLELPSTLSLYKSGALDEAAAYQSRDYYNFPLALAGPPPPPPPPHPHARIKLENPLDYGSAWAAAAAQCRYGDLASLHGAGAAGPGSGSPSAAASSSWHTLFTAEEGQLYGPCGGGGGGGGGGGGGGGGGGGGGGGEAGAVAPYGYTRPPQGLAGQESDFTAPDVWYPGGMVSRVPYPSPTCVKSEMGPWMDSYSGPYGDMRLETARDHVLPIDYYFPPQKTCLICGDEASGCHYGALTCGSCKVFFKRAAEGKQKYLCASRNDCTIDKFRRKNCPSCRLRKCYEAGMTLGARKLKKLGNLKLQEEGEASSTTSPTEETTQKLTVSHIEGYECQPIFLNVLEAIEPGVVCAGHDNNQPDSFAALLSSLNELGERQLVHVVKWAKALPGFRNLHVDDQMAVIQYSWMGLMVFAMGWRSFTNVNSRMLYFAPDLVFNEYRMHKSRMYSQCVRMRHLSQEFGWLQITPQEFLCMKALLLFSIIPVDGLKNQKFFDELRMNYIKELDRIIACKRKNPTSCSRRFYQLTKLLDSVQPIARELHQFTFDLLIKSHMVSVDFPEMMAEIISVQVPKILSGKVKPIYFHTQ
Chain of rat Glycine Receptor, Strychnine-sensitive (GlyRStrySens), Glra1 (gene 25674) (P07727 whole entry, looked up): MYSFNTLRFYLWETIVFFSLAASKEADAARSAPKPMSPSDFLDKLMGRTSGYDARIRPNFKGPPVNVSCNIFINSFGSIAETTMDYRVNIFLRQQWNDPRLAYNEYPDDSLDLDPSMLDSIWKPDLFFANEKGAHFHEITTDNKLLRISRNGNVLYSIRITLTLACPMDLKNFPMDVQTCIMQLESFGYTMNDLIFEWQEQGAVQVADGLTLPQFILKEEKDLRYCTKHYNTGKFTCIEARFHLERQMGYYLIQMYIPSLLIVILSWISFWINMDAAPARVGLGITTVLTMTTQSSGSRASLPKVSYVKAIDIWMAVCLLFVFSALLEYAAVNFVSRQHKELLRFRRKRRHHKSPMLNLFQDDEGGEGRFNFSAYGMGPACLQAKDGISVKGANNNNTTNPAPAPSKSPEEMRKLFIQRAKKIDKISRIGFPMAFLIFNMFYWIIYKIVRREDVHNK

As to `CC(C)NCC(O)c1ccc(O)c(O)c1` (centres undefined), the result in [1] was inactive.
In the case of `CN(C)C(=O)NC1(c2ccccc2)CCN(CCC[C@]2(c3ccc(Cl)c(Cl)c3)CCCN(C(=O)c3ccccc3)C2)CC1`, the half-maximal activity concentration (AC50) was 1.24 µM (active) in [2], 0.0164 µM (active) in assay [1] and 2.97 µM (active) in [7]. Also, the outcome in [3], in assay [4], in assay [5] and in [6] was inactive.
`O=C(N[C@@H](c1ccccc1)[C@@H]1CCCCN1)c1cccc(C(F)(F)F)c1Cl`: the AC50 in assay [2] is 32.9 µM (active); in assay [8], 25 µM (active); in [9], 25 µM (active). The outcome in [4], in assay [5], in assay [10] and in [7] was inactive.
For the compound `CS(=O)(=O)c1ccc([C@@H](C[C@H]2CCC(=O)C2)C(=O)Nc2cnccn2)cc1Cl`, in assay [1], the half-maximal activity concentration (AC50) was 0.0043 µM (active). Besides, the compound was classed as inactive in [4], in [5], in assay [6] and in [7].
Consider `O=C(Oc1ccccc1)c1cccc(C(=O)Oc2ccccc2)c1`, for which the compound was classed as inactive in [11] and in assay [12].
With `CCN(CC)CCOc1ccc(C(=C(Cl)c2ccccc2)c2ccccc2)cc1`, the result in [13] was inactive. For the same compound, the AC50 in assay [1] was 1.82 µM (active); in assay [14], 11.6 µM (active); in assay [9], 34 µM (active); in assay [15], 4.82 µM (active); in assay [16], 13.5 µM (active).
For the compound `CCc1nc(N)nc(N)c1-c1ccc(Cl)cc1`, the compound was called inactive in [8], in [4], in assay [5], in [6] and in assay [7]. Further, the AC50 is 8.29 µM (active) in assay [17], 2.7 µM (active) in assay [13] and 2.94 µM (active) in [1].
Turning to `Cc1cc(Cc2ccc(N)c(C)c2)ccc1N`, the call in assay [8] and in assay [18] was inactive. In addition, the AC50 in assay [15] was 25 µM (active).
As to `Cc1cc(SC2=C(O)C[C@@](CCc3ccc(N)cc3)(C(C)C)OC2=O)c(C(C)(C)C)cc1CO`, the outcome in assay [2], in assay [8] and in assay [12] was inactive.
Turning to `NC1CCCCC1`, the result in assay [19], in [4], in assay [5], in assay [6] and in assay [7] was inactive.
For the compound `c1ccc2occc2c1`, the outcome in assay [3], in [4] and in assay [5] was inactive.
In the case of `Cn1cnc2c1c(=O)[nH]c(=O)n2C`, the compound was classed as inactive in assay [2] and in assay [1].
For `O=C(O)c1[nH]n(-c2ccc(S(=O)(=O)O)cc2)c(=O)c1N=Nc1ccc(S(=O)(=O)O)cc1`, the result in assay [2], in [4] and in [5] was inactive.
For `CCCCCCC(CCCCCCCCCCC(=O)OCC(COC(C)=O)OC(C)=O)OC(C)=O` (centres undefined), the outcome in assay [2], in assay [4], in assay [5] and in assay [7] was inactive.

What is called AC50 is the concentration at which the activity in the assay is half-maximal.

The values above are taken from PubChem BioAssay (EPA / NIEHS).
